Laboratory results published in ChEMBL document CHEMBL3988442, “University of Dundee, Small-Polar-MMV Screening Library” (2021).
The whole screen tested about 66,000 compounds, of which about 960 (1.5%) showed an effect of 50% or more. This is one part of a sample in which strong results are shown more often than they occur.

Tested on: Trypanosoma brucei
Experiment: Trypanosoma brucei 72 hour study
Type: functional, organism-based
Parameters: scale not given: in the data most compounds retested in dose-response had high values

Compound: Cc1ccc(CN(CCCn2ccnc2)Cc2c[nH]cn2)s1.O=C(O)CC(O)(CC(=O)O)C(=O)O
- Percent Effect (30.3 µM, […]): 1.137%

Compound: COCCN1CCC2(CC1)CCN(Cc1ccccn1)CC2.O=C(O)C(F)(F)F.O=C(O)C(F)(F)F
- Percent Effect (30.3 µM, […]): -12.12%

Compound: COc1ccc(CNC(=O)NCc2c(C)cc(C)[nH]c2=O)cc1
- Percent Effect (30 µM, 30.03 µM): 50.39%

Compound: Cc1cccc2nc(-c3nc4c([nH]3)CCCNC4=O)cn12
- Percent Effect (30 µM, 30.03 µM): 66.46%

Compound: Cc1ccoc1C(=O)N1C[C@H](OCc2cccnc2)[C@H]2OCCC[C@H]21.O=C(O)C(F)(F)F
- Percent Effect (30 µM, 30.03 µM): 55.38%

Compound: COCCC(=O)N[C@H]1CC[C@H](Nc2nccc(-c3ccncc3)n2)C1
- Percent Effect (30 µM, 30.03 µM): -1.414%

Compound: NC(=O)COc1ccc(C2NC(=O)CN2Cc2ccc(Br)cc2)cc1 (stereo not given)
- Percent Effect (30 µM, 30.03 µM): -15.28%

Compound: COc1ccnc(NC(=O)c2ccsc2)c1
- Percent Effect (30 µM, 30.03 µM): 14.39%

Compound: O=C(Nc1nccs1)c1csc(NC2CCCC2)n1
- Percent Effect (30 µM, 30.03 µM): 93.86%

Compound: CC(C)Cc1noc(CN2CCOCC2C)n1 (stereo not given)
- Percent Effect (30 µM, 30.03 µM): -14.5%

Compound: FC(F)(F)c1ccc(-c2c[nH]c([C@@H]3COCCN3)n2)cc1
- Percent Effect (30 µM, 30.03 µM): 11.07%

Compound: Cc1cc(S(=O)(=O)N(CC(N)=O)CC(C)C)ccc1Br
- Percent Effect (30.3 µM, […]): 1.83%

Compound: CNCc1ccc([C@@H]2CN(C)C[C@H]2C(N)=O)cc1.Cl
- Percent Effect (30.3 µM, […]): -7.095%

Compound: CCc1ncc2c(n1)CN(Cc1cccc3c1OCCO3)CC2
- Percent Effect (30 µM, 30.03 µM): -15.38%

Compound: C/N=C1\c2cc3cc(OC)ccc3n2CCN1C.Cl
- Percent Effect (30 µM, 30.03 µM): -36.23%

Compound: CCn1ccnc1C1CCN(Cc2cccc(Cl)c2)CC1
- Percent Effect (30 µM, 30.03 µM): -40.4%

Compound: C=C1C(C)(C)[C@H]2CC[C@]1(C(=O)N1CCC(Cn3cc(CO)nn3)CC1)C2
- Percent Effect (30 µM, 30.03 µM): -32.31%

Compound: Cc1cc(C(F)(F)F)nc(CCNC(C)Cn2ccnc2)n1 (stereo not given)
- Percent Effect (30 µM, 30.03 µM): -48.3%

Compound: Cn1nc(C(=O)NCc2ccccn2)c2c1CCS(=O)(=O)C2
- Percent Effect (30 µM, 30.03 µM): 63.28%

Compound: Cc1nc(CNc2cccc(Cl)c2Cl)cs1
- Percent Effect (30.3 µM, […]): 13.05%

Compound: CCN(CC)S(=O)(=O)c1ccc(CCC(=O)NCc2cc(C)on2)cc1
- Percent Effect (30.3 µM, […]): -181.3%

Compound: CC(C)N1CCC2(CC1)CC(NCc1ccccn1)c1ccccc1O2.O=C(O)C(F)(F)F.O=C(O)C(F)(F)F.O=C(O)C(F)(F)F (stereo not given)
- Percent Effect (30 µM, 30.03 µM): 2.75%

Compound: Cn1nc(C(=O)NCc2cccnc2)c2c1CCS(=O)(=O)C2
- Percent Effect (30.3 µM, […]): -19.1%

Compound: COc1ccccc1OCCNS(=O)(=O)N1CCOCC1
- Percent Effect (30 µM, 30.03 µM): -16.37%

Compound: O=C(NCCSCc1ccc(Br)s1)C1CCCN(c2cnccn2)C1 (stereo not given)
- Percent Effect (30 µM, 30.03 µM): -0.7253%

Compound: O=C(NCCSCc1ccc(Br)s1)C1CCCN(C(=O)c2cccs2)C1 (stereo not given)
- Percent Effect (30 µM, 30.03 µM): 59.17%

Compound: O=C(NCCSCc1cccs1)C1CCCN(C(=O)N2CCCC2)C1 (stereo not given)
- Percent Effect (30 µM, 30.03 µM): -13.33%

Compound: COc1ccc(OCC(=O)NS(=O)(=O)c2ccc(Br)s2)cc1
- Percent Effect (10 µM): -20.86%

Compound: Cc1ccc2c(n1)N(Cc1ccncc1)CCN(S(C)(=O)=O)C2.O=C(O)C(F)(F)F.O=C(O)C(F)(F)F
- Percent Effect (30 µM, 30.03 µM): -12.2%

Compound: COCCn1cc2c(n1)C(CNCc1ccsc1)OCC2.O=C(O)C(F)(F)F (stereo not given)
- Percent Effect (30.3 µM, […]): -36.05%
